High-throughput results: PubChem BioAssay, National Center for Advancing Translational Sciences (NCATS)
Sampled rows, rich in hits. Any-hit rate of the full collection: about 8.6%.
Lassa entry = blocks Lassa virus binding or cell entry | 4.1% of 18,000 active | Lassa virus pseudotyped entry inhibition, cell-based qHTS | AID 720533 | Potency, µM (series often up to 49.2 µM), for the others: at the highest dose activity change, negative = inhibition, actives largely listed as inhibitors
Marburg entry = Marburg virus entry inhibition. Marburg virus pseudotype entry/binding inhibition, cell-based. Potency, µM (highest dose often 49.2 µM), for inactives: at the top dose activity change, negative = inhibition, actives largely listed as inhibitors. 6.5% of 18,000 active. AID 720532
The depositor's hits bear a star; ? = inconclusive; . = no result shown; ! = not confirmed by another sample; [ ] = remark or other dose. The call rests on the fitted dose curve; tested in HEK293 cells. On the % scale 0 is the no-effect control and ±100 the full control effect; potency means the concentration at half of the fitted maximal effect.

SMILES	Lassa entry	Marburg entry
COc1ccc2c(c1)CO[C@H]([C@H](O)CO)[C@H]2C=CC#Cc1ccc(C(C)(C)C)cc1	-14%[8.59 µM]	-9%[8.59 µM]
COc1cc([C@@H]2c3cc4c(cc3C(O[C@@H]3O[C@@H]5CO[C@@H](C)O[C@H]5[C@H](O)[C@H]3O)C3COC(=O)[C@@H]32)OCO4)cc(OC)c1OP(=O)(O)O (stereo partly specified)	3.2µM*	2.8µM*
Cc1cc2c(c(-c3cnccn3)c1)OC(CNC(=O)c1cc(Cl)ccc1F)C2 (stereo unspecified)	-2%	25µM*
O=C(c1cccs1)N1C[C@@H](O)[C@@H](n2cc(C3CC3)nn2)C[C@@H]1c1ccccc1	13%	-21%
Cc1ccc(O[C@@H]2[C@H](O)CO[C@H]2C=CC#Cc2ccc(C(C)(C)C)cc2)cc1	.	-35%[8.59 µM]
CNc1ccc(-c2nc3ccccc3s2)cc1	10µM*	7.1µM*
CC(C)(c1ccc(OCC2CO2)cc1)c1ccc(OCC2CO2)cc1 (stereo unspecified)	8.9µM*!	7.1µM*!
OC[C@@H](O)COc1cccc2ccccc12	-4%	-8%
O=C(NC1CCN(Cc2ccccc2)C1)c1cnn(-c2ncc3c(n2)-c2ccccc2CC3)c1C1CC1 (stereo unspecified)	-15%	5µM*
C[C@]12CC[C@H]3[C@@H](CC=C4C[C@@H](O)CC[C@@]43C)[C@@H]1CC[C@@H]2O	-10%	25%
COC(=O)CC=C[C@@H](C)[C@H](OC)c1cc(F)ccc1Br	-10%[8.59 µM]	59%[8.59 µM]
COc1cccc2c1C(=O)c1c(O)c3c(c(O)c1C2=O)C[C@@](O)(C(C)=O)C[C@@H]3O[C@H]1C[C@H](N)[C@H](O)[C@H](C)O1	35µM*!	?
CC(C)C[C@H]1COc2c(Cl)cccc2S(=O)(=O)N1C	.	12%
FC(F)(F)c1ccc(-c2nc(-c3ccccc3)oc2Nc2ccc3ccccc3c2)cc1	.	32%[8.59 µM]
C[C@@H]1[C@H]2CC[C@@H]3[C@@H]4CC=C5C[C@@H](N(C)C)CC[C@]5(C)[C@@H]4CC[C@@]32CN1C	-9%[17.8 µM]	5.6µM*
O=C1C(Cl)=C(NCCN2CCOCC2)C(=O)c2ncccc21	11µM*	13µM*
CC(C)(C)NCC(O)COc1ccc(NC(=O)NC2CCCCC2)cc1 (stereo unspecified)	-10%	-9%
CCCCC(=O)O[C@@]1(C(=O)CO)C(C)CC2C3CCC4=CC(=O)C=C[C@@]4(C)[C@]3(F)C(O)C[C@]21C (stereo partly specified)	-2%	-13%
O=C(O[C@@H]1Cc2c(O)cc(O)cc2OC1c1ccc(O)c(O)c1)c1cc(O)c(O)c(O)c1 (stereo partly specified)	6%	13µM*
COc1cccc([C@@H]2Oc3ccc(OC)cc3C(=O)[C@@H]2O)c1	92%[8.59 µM]	-11%[8.59 µM]
N=C1N=C(N)c2cc3ccccc3cc21	35µM*	20µM*
CCc1cc2c(nc1CC)CCN(CCC(C)=NOC[C@@H](C)[C@H](OCc1ccccc1)C(C)C)C2	-5%[8.59 µM]	-17%[8.59 µM]
COc1ccc(-c2cc3ccccc3c(=O)o2)cc1	38%	44%
Oc1ccc(/C=C/c2cc(O)cc(O)c2)cc1	7.9µM*	7.1µM*
O[C@@H]1CO[C@@H](C=Cc2ccccc2)[C@H]1OCc1cccc(Br)c1	.	-5%[8.59 µM]
SMILES	Lassa entry	Marburg entry
CC(C)COC[C@H](CN(Cc1ccccc1)c1ccccc1)N1CCCC1	-24%[17.8 µM]	6.3µM*
CN(C)CCC=C1c2ccccc2CCc2ccccc21	?	10µM*
CC(C)NC[C@@H](O)COc1cccc2[nH]ccc12	1%	2%
CSc1nnc(CNC(=O)c2c(-c3ccccc3)noc2C)n1-c1ccc(F)cc1	-15%	8%
CCC(=O)N[C@@H]1c2ccccc2C2(CCN(Cc3ccccn3)CC2)[C@H]1OC	-4%	9%
CC(CCN1CCCc2nc(C)c(C)cc21)=NO[C@H](C)c1cn([C@H](CO)Cc2ccccc2)nn1	1%[8.59 µM]	?
CC(CCC(=O)OC[C@H]1O[C@H](C#Cc2ccccc2)C=C[C@H]1Oc1ccc(C)cc1)=NOC[C@@H](O)COCc1ccco1	-20%[8.59 µM]	-10%[8.59 µM]
C=CCNC(=O)N1C2=NC(C(=O)OC)=C(C(=O)OC)[C@@H]3N(C)c4ccccc4[C@]23C[C@H]1CO	4%[8.59 µM]	-31%[8.59 µM]
NCCc1ccccn1	-3%	16%
COc1ccc2c(c1)OC(C)(C)C(c1ccccc1)C2c1ccc(OCCN2CCCC2)cc1 (stereo unspecified)	?	4.5µM*
COC(=O)C1(C)C2CC(C)C(c3ccccc32)N1C(=O)C(F)(F)F (stereo unspecified)	.	-9%[8.59 µM]
CC(=O)C1=C(C)N(Cc2ccccc2)C(=O)NC1c1ccco1 (stereo unspecified)	.	2%[8.59 µM]
C=C(CCN1C=C(C(=O)OCC)C(c2ccccc2)NC1=O)c1ccccc1 (stereo unspecified)	19%[8.59 µM]	?
CSc1ccc(COCC[C@@H]2C[C@H]3C=CCOP(=O)(O2)O3)cc1	2%	-22%
